# From PubChem
# EPAC2 ag: activates human EPAC2 exchange factor; Potency, µM (doses to about 154 µM), without a hit: top-dose activation, usual class: activators; 360,000 tested, 0.079% active; AID 720711; EPAC2 activation, biochemical qHTS; response scale: 100% = 6.5 mM cAMP response; further: nearly all actives have a fitted effect of over 50% in size
#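 Each well held 100 nM EPAC2, 250 nM RAP1B-BODIPY-GDP and 50 uM GDP. Fluorescence, read at 5-min intervals to 30 min, was referenced to a 6.5 mM cAMP positive control.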
# EPAC1 ag: EPAC1 (human) agonism. 360,000 tested, 0.073% active. EPAC1 agonist qHTS, biochemical assay; response scale: 100% = response to 6.5 mM cAMP. O95398. Potency, µM (top dose mostly 154 µM), inactives show top-dose activation, hits mostly activators; further: nearly all actives have a fitted effect of over 60% in size
#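 Nucleotide exchange by EPAC1 (100 nM) on Rap1B–BODIPY-GDP (250 nM) in the presence of 50 uM GDP is tracked fluorescently at 480/540 nm over 30 min. Signals are normalized to a 6.5 mM cAMP control.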
# EPAC2 antagonist: EPAC2 (human) antagonism; Q8WZA2; 360,000 tested, 0.18% active; EPAC2 GEF exchange of Rap1B-BODIPY-GDP, fluorescence; Potency, µM (series often up to 114 µM), for inactives: at the top dose activity, negative = inhibition, actives largely listed as inhibitors; further: on the % scale 0 is the no-effect control and ±100 the full control effect; nearly all actives have a fitted effect of over 45% in size
# BRCA1 expr act: activators of BRCA1 expression; MCF7-BRCA1-FFLuc reporter, luminescence, 48 h; response scale: scaled: vehicle 0%, 10 µM genistein 100%; Potency, µM (series often up to 46.1 µM), for inactives: at the top dose activation, most hits filed as activators; 380,000 tested, 1.1% active; further: nearly all actives have a fitted effect of over 80% in size
#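 Using MCF7 cells harboring a BRCA1 firefly luciferase reporter, plated 2 h before compound pinning, the screen measured luminescence after 48 h incubation. Responses were normalized to DMSO and 10 microM genistein, then fitted for concentration-effect.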
# EPAC1 antagonist: antagonists of human EPAC1. O95398. EPAC1 GEF assay, Rap1b-BODIPY-GDP exchange fluorescence. Potency, µM (doses to about 115 µM), without a hit: top-dose activity change, negative = inhibition, usual class: inhibitors. 360,000 tested, 0.14% active. AID 720709;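 further: plate controls were vehicle for no effect and positive control for full effect; nearly all actives have a fitted effect of over 50% in size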
# RGS4 inhibitor: blocks human RGS4-accelerated GTP hydrolysis | Transcreener GDP fluorescence polarization, RGS4-accelerated GTP hydrolysis | Potency, µM (highest dose often 114 µM), for inactives: top-dose activity change, negative = inhibition, most hits filed as inhibitors | 390,000 tested, 0.039% active; further: on the % scale 0 is the no-effect control and ±100 the full control effect; nearly all actives have a fitted effect of over 75% in size
#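 MLSMR compounds (23 nl, pin-transferred) preincubated 10 min at room temperature with a 500nM (2x) first reagent, then RGS4 at 900nM (2x) plus Transcreener GDP mix added; fluorescence polarization (620/688 nm) read before and after 90 min at 30 °C.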
# Active calls of the source: *; ? = inconclusive; nt = not tested or not shown; [ ] = remark or other dose. Compounds with a hit are over-represented: about 1.3% of the library has one in this group of screens. The call rests on the fitted dose curve; in most records, active means well fitted curve in the direction sought with a large enough effect; inconclusive means small, poorly fitted or top-dose-only effect, or another doubt; inactive means no such curve, though single readings can be large; an effect the other way counts as inactive or inconclusive. Potency means the concentration at half of the fitted maximal effect.
SMILES,EPAC2 ag,EPAC1 ag,EPAC2 antagonist,BRCA1 expr act,EPAC1 antagonist,RGS4 inhibitor
COc1ccccc1Nc1nnc(SCc2cc(=O)n3cc(C)ccc3n2)s1,-3%,-5%,14%,9%,-1%,-19%
CCCNC(=O)C1(CC2CC(c3ccccc3)=NO2)CCN(C(=O)OC(C)(C)C)CC1 (configuration not stated),0%,-3%,2%,-1%,3%,-5%
O=C(CCc1ccccc1)NNC(=O)c1ccccc1Cl,4%,-8%,-5%,-23%,1%,-4%
CCn1c(C(=O)NC2CCC(C)CC2)cc2sccc21 (configuration not stated),4%,-8%,14%,?,-2%,-35%
O=S1(=O)C[C@@H](O)[C@@H](Nc2ccc(Cl)cc2)C1,3%,-5%,3%,-1%,6%,7%
CCCC[C@@H]1CCCO[C@@](C(=O)NCC2CC2)(C(F)(F)F)C1,nt,nt,nt,nt,nt,16%
CN(C)C(=O)CSc1nnc(C23CC4CC(CC(C4)C2)C3)o1,0%,1%,2%,10µM*,0%,-16%
CC1=NN(c2cccc(C(=O)O)c2)C(=O)/C1=C\C=C/c1ccccc1,0%,-3%,16µM*,-47%,-6%,-101%
O=C(O)c1cc(N/N=C/c2c[nH]c3ccccc23)ccc1Cl,0%,4%,-6%,3.2µM*,-18%,-26%
FC(F)(F)c1ccccc1NC(=S)Nc1cccc2cnccc12,13%,0%,-3%,-31%,-20%,?
Cc1ccnc(NC(=O)Nc2cccc(F)c2)n1,8%,1%,3%,1µM*,-23%,16%[11.4 µM]
Cc1nn(-c2ccccc2)c(C)c1C(=O)OCC(=O)Nc1ccccc1,1%,14%,-5%,-3%,-11%,-14%
COc1ccccc1C(C(=O)c1ccccc1)c1ccc(O)cc1 (configuration not stated),1%,3%,56µM*,nt,-16%,nt
CN(C)S(=O)(=O)c1ccc(C(=O)NCCOc2ccc(F)cc2)cc1,5%,-1%,8%,11µM*,6%,14%
CCCCNC(=S)N(C)/N=C/c1c(F)cccc1F,-8%,-12%,1%,-16%,-22%,13%
COc1ccc(C(CNC(=O)c2cc(S(=O)(=O)NCc3ccccc3)ccc2C)N2CCOCC2)cc1 (configuration not stated),6%,-4%,-10%,5%,-28%,20%
C(=N\c1ncnc2sccc12)/NOCc1ccccc1,3%,-10%,9%,-3%,2%,11%
CCOc1ccccc1NC(=S)NC(=O)C1CC1,5%,-15%,6%,-42%,-19%,-11%
COc1ccc2oc(C(=O)N(C)Cc3ccc(OC(F)F)cc3)c(C)c2c1,9%,15%,-16%,48%,6%,16%
CCn1ncc(C2=NOC(C(=O)Nc3ccc4c(c3)OCO4)C2)c1C (configuration not stated),-2%,-4%,8%,-34%,15%,-22%
O=[N+]([O-])c1cc(Cl)cc(/C=N/NC(=S)Nc2ccc(S(=O)(=O)N3CCOCC3)cc2)c1O,-11%,-10%,56µM*,-27%,?,34%[11.4 µM]
COc1ccc(S(=O)(=O)NC(C)C(=O)NCc2ccncc2)cc1OC (configuration not stated),9%,0%,-6%,0%,-8%,-16%
O=[N+]([O-])c1ccc(-c2nc(-c3ccncc3)no2)cc1,18%,1%,0%,2.5µM*,15%,11%
COc1ccc(C(=O)OCCc2ccc(O)cc2)cc1,1%,2%,-29%,5µM*,-6%,1%
COc1cccc(Cn2c(=O)c3ccccc3n3nc(C)cc23)c1,14%,15%,50µM*,-20%,-5%,3%
CCOC(=O)c1c(C)sc2c1N(C(=O)CCl)c1cc(Cl)ccc1S2,9%,11%,-2%,-89%,?,17%
CCN1CCN(Cc2c(O)ccc3c2O/C(=C\C=C\c2ccccc2)C3=O)CC1,?,100µM*,56%,-56%,47%,-2%
